Screening results: PubChem BioAssay, The Scripps Research Institute Molecular Screening Center
GPR151 activ: human GPR151 activation | PathHunter beta-arrestin GPR151 cells, luminescence | activation, % at 11.2 µM | 650,000 tested, 1% active | AID 1508602; in the data active = activation above about 4.9%;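 note: 0% = median of compound wells and 100% = cells with positive control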
Target sequence (Q8TDV0 whole entry, looked up): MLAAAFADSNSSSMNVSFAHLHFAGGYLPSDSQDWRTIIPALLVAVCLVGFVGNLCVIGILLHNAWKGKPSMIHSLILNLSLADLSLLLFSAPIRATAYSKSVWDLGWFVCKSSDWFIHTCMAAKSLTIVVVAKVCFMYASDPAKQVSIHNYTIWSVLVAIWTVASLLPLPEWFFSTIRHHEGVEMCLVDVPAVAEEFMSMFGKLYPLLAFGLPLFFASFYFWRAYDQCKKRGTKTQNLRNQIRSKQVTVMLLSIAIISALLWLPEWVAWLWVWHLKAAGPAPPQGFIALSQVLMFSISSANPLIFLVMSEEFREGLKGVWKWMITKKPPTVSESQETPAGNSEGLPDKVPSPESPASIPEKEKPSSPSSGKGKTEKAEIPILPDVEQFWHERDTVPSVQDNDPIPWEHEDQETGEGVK
FBW7 act: human FBW7 E3 ligase activation, primary screen; Q969H0; AlphaScreen FBW7–phospho-cyclin E peptide binding, activator screen; normalized activity (activation), % at 26.1 µM; 650,000 tested, 0.13% active; AID 1259310; in the data active = normalized activity above about 1.9%;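 note: purified mutant Fbw7 with reduced substrate affinity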
MITF primary: human MITF inhibition, primary screen. O75030. AlphaScreen MITF homodimerization, bead proximity signal. inhibition, % at 2.6 µM. 650,000 tested, 0.91% active. AID 1259374; in the data active = inhibition above about 50%;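 note: 0% = vehicle wells with protein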
TEAD-YAP block: TEAD-YAP interaction inhibition | HEK-TIYL cells, TEAD-Gal4/YAP UAS-luciferase luminescence | 640,000 tested, 1.4% active | inhibition, % at 9.12 µM; in the data active = inhibition above about 32%;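 note: 0% = median of test compound wells and 100% = reference inhibitor wells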
An asterisk follows results filed as active. The list is not random: actives were taken first. Their share in the collection is about 3.5%.

SMILES | GPR151 activ | FBW7 act | MITF primary | TEAD-YAP block
CC(C)n1c(Nc2ccccn2)nc2c(Nc3ccc(Oc4ccccc4)cc3)ncnc21 | 1 | 0 | 1 | 56*
O=C(N/N=C/c1ccccc1F)c1cc(O)c(O)c(O)c1 | -1 | 0 | 55* | -13
CCc1ccc(NCN2C(=O)CCC2=O)cc1 | -1 | 0 | 8 | 0
COCCNc1ccc2ncc(-c3cccc(C(N)=O)c3)n2n1 | -1 | 0 | -4 | -3
CCNc1nc(NCC)n2c(SCC(=O)c3ccc(OC)c(OC)c3)nnc2n1 | 2 | -1 | 69* | 7
CCC(Sc1ccccc1)C(=O)Nc1nnc(C)s1 (stereo not given) | 1 | 0 | -3 | 1
C=CCNC(=O)c1noc2c1CCc1cc(OC)ccc1-2 | -2 | 0 | 13 | -41
COc1ccc(OC)c(NC(=O)CSc2nc3ccsc3c(=O)n2-c2ccc(Cl)cc2)c1 | 0 | 0 | 0 | 16
CN(C)c1ccc(/C=C2\N=C(c3ccccc3F)N(c3ccc(O)cc3)C2=O)cc1 | 0 | 0 | 10 | 60*
Cc1c(C(=O)Nc2nc3ccccc3s2)sc2nc(C)n(C)c(=O)c12 | -2 | 0 | 0 | 45*
CCC(C)n1c(SCc2ccccc2C)nc2ccsc2c1=O (stereo not given) | 1 | 0 | -24 | 47*
O=c1[nH]nc(Cc2ccccc2)c2ccccc12 | 0 | 0 | 4 | -13
COc1ccc(-c2nsc3c(N4CCN(C)CC4)ncnc23)cc1 | 0 | 0 | -8 | 38*
Cc1ccc(NC(=O)CS(=O)CC(=O)NC2CCN(Cc3ccccc3)CC2)cc1C (stereo not given) | -1 | 0 | 17 | 1
O=C1OC(OC(=O)c2ccccc2)C(Nc2ccccc2)=C1Cl (stereo not given) | -2 | 0 | -2 | -1
COC(=O)c1ccc(NC(=O)COc2cccc(C)c2C)cc1 | 1 | 0 | 8 | 7
Cc1nc2c3ccccc3nc(SCC(=O)Nc3cc(C)[nH]n3)n2n1 | 1 | 0 | 7 | 56*
COc1cccc(N/C(N)=N/c2nc(C)cc(C)n2)c1 | 1 | 0 | -22 | 53*
CC1(Cc2ccc(C(F)(F)F)o2)C(=O)Nc2ccc(-c3cccnc3)cc21 (stereo not given) | 1 | 1 | 2 | 40*
Cc1nc(SCC(=O)Nc2nc3ccccc3s2)c(C#N)c(C)c1C | 3 | 0 | -4 | 95*
CC(C)/C=N/NC(=O)CSc1nc2ccccc2s1 | 2 | 0 | 1 | 13
Cc1ccc(C(=O)c2c(C)[n+](-c3ccccc3)c3scc(C)n23)cc1 | 2 | 0 | 12 | 34*
COc1cc(Nc2nccn3c(-c4ccsc4)cnc23)cc(OC)c1OC | 1 | 1 | 16 | 55*
CC1C(c2ccc3ccccc3n2)=CNc2ccccc21 (stereo not given) | -1 | 0 | 4 | 41*
CC(C)c1ccc(/C=N/NC(=O)c2cc(O)cc(O)c2)cc1 | 0 | 0 | -6 | -4
SMILES | GPR151 activ | FBW7 act | MITF primary | TEAD-YAP block
CCN1/C(=C/c2ccc3ccccc3[n+]2CC)Sc2cc(OC)c(OC)cc21 | -1 | -1 | 42 | 91*
CN(C)c1cccc(Nc2nc(NCc3ccccc3)c3ncn(-c4ccsc4)c3n2)c1 | 0 | 1 | 12 | -1
COCCNC(=O)c1ccccc1NC(=O)C(C)N(c1ccc(C)cc1)S(C)(=O)=O (stereo not given) | 2 | 0 | -8 | 2
CCSc1nnc(C2CCN(CC(=O)Nc3cccc4ccccc34)CC2)n1C | -1 | 2.8* | 1 | 4
c1cc(-c2ccc3cnc(Nc4ccc(-n5cnc(N6CCOCC6)n5)cc4)nc3c2)c[nH]1 | 4 | -1 | 6 | 53*
COc1ccc(CCNC(=O)C(=O)NCc2ccco2)cc1 | 1 | 1 | 13 | 34*
Cc1ccc2[nH]c3nc(N/N=C/c4ccc(O)cc4O)nnc3c2c1 | 1 | -2 | 22 | 63*
CN(Cc1cc(Br)c(O)c2ncccc12)C1CCCCC1 | 2 | -1 | 79* | 87*
C=CCN1C(=O)C(O)(c2c(C)[nH]c3ccccc23)c2ccccc21 (stereo not given) | 1 | 0 | -1 | 6
C=CCn1c(SCc2ccc(C)cc2)nc2cc(C(=O)NCc3ccco3)ccc2c1=O | -1 | 0 | 19 | -1
Cn1cc(CNc2nncc(-c3ccc4ccccc4c3)n2)cn1 | -1 | 0 | 9 | 34*
COc1ccc(NC2=C(C(C)=O)C(c3ccc(OC)cc3)C(C(C)=O)C(C)(O)C2)cc1 (stereo not given) | 0 | 0 | 9 | 4
COc1ccc(Cl)cc1NC(=O)CN1CCN(C)CC1 | 0 | 0 | 12 | 5
COc1cc(/C=N\NC(=O)OC(C)(C)C)ccc1OC(=O)c1cccs1 | -1 | 0 | -2 | -20
N#Cc1nc(-c2cccc(Cl)c2)oc1N1CCN(C(=O)c2ccc(Cl)cc2)CC1 | 5 | 0 | -7 | -7
O=C(c1ccc(F)cc1)c1ccc(N2CCOCC2)cc1 | -1 | 0 | 9 | -39
Cc1cccc(-n2c(CNC(=O)c3c(F)cccc3Cl)nnc2SCC(=O)c2ccccc2)c1 | -1 | 0 | 7 | 1
O=C(/C=C/c1ccco1)Nc1nnc(Cc2ccc(F)cc2)s1 | 0 | 0 | 4 | 55*
CN(C(=O)Cn1cccc([N+](=O)[O-])c1=O)C1CC(C)(C)NC(C)(C)C1 | 0 | 0 | -2 | -2
CC(C)CNC(=O)c1cnc2ccccn12 | 0 | 0 | 4 | 1
COc1ccc(C2Nc3ccc(C(=O)O)cc3C3C=CCC32)cc1 (stereo not given) | 0 | -1 | 73* | -3
COc1cccnc1-c1ncn(-c2ccc(Nc3nccc(-c4cc(F)cc(N5CCOCC5)c4)n3)cc2)n1 | 1 | 0 | -2 | 83*
CN(C)c1ccc(-c2nccnc2NS(=O)(=O)c2ccc(Cl)cc2)cc1 | 1 | -1 | -10 | 1
OC(CNC1CC1)COC1CCCc2ccccc21 (stereo not given) | -1 | 0 | 32 | 16
O=C(Nc1sc2c(c1C(=O)O)CCCCC2)c1ccccc1 | -9 | 0 | 14 | 46*
SMILES | GPR151 activ | FBW7 act | MITF primary | TEAD-YAP block
O=C(N/N=C/C1CC2CCC1C2)c1cccc2ccccc12 (stereo not given) | 0 | 0 | -7 | 37*
O=C(Nc1ccc2[nH]ncc2c1)c1cccnc1OC1CCN(Cc2ccccc2)CC1 | 0 | 0 | -2 | -1
Cc1cccc(N2C(=O)NC(=O)/C(=C\c3ccc(-c4ccc(C(=O)O)cc4)o3)C2=O)c1 | 0 | 0 | 7 | -8
Cc1ccc(N2C(N)=C(C#N)C(c3cc(Br)cs3)C3=C2CCCC3=O)cc1 (stereo not given) | 1 | 0 | 3 | 34*
Cc1nc(C)n(-c2ccc(Nc3nccc(-c4cncc5ccccc45)n3)cc2)n1 | -1 | 1 | 17 | 81*
Cc1cc(N2CCOCC2)nc2ccc(NC(=O)/C=C/c3cccs3)cc12 | 0 | 0 | 14 | -3
CN(C)c1ccc(NC2CC(=O)N(c3cccc(Cl)c3)C2=O)cc1 (stereo not given) | 0 | 0 | 18 | 4
C=C1C(c2ccc(C)cc2)=CCc2cc(C)cc(C)c21 | -5 | 0 | 11 | 54*
Cc1nn(Cc2ccccc2)c(Cl)c1/C=N/NC(=O)c1ccc(N)cc1 | 0 | 0 | 8 | -33
CCOC(=O)c1cnc2c(OC)cccc2c1Nc1ccc(OC)cc1OC | 1 | 0 | -12 | 53*
